# Results: the supplement of paper PMC12808144
# Unmarked numbers belong to inactive results.
# How the values were obtained:
# Mel-DCC-11 = test: cell viability relative to DMSO control (fraction of DMSO control); higher = less cytotoxic, active = 0.5 or less; settings: 1 µM; 120 h
# In short: (§1)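 Cells in 40 µl per well went into 384-well plates pre-spotted acoustically with a TargetMol library of 315 approved anti-cancer drugs, each at 1 µM in duplicate, for 120 h. Seeding was 2500/well for NHEM-hTERT immortalized melanocytes and 1500/well for patient-derived Mel-DCC-11 and its resistant subline Mel-DCC-11-R, which was run alone and with 8 µM of its selecting drug. Luminescence was read with ATPlite 1step. Viability was normalised to vehicle-treated controls and averaged over duplicates.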
# NHEM-hTERT = test: as above; settings: 1 µM; 120 h
# In short: as §1
# Mel-DCC-11-R = test: cell viability relative to DMSO control (fraction of DMSO control); higher = less cytotoxic, active = 0.8 or less; settings: 1 µM, 120 h
# In short: as §1
Compound,cell viability (Mel-DCC-11),cell viability (NHEM-hTERT),cell viability (Mel-DCC-11-R; vemurafenib co-treatment 0 µM),cell viability (Mel-DCC-11-R; vemurafenib co-treatment 8 µM)
CNC(=O)c1ccc(N2C(=S)N(c3cnc(C#N)c(C(F)(F)F)c3)C(=O)C23CCC3)cc1F [Apalutamide],1.18,1.01,0.958,1.1
COC(=O)Nc1nc2ccc(C(=O)c3cccs3)cc2[nH]1 [Nocodazole],0.998,0.63,0.823,0.518 (active)
O=C(O)CCc1nc2ccccc2[nH]1 [Procodazole],1.38,1.02,1.09,1
CC1=C(/C=C/C(C)=C/C=C/C(C)=C/C=C/C=C(C)/C=C/C=C(C)/C=C/C2=C(C)CCCC2(C)C)C(C)(C)CCC1 [Beta-Carotene],0.738,0.916,0.829,0.851
CC#CC(=O)N1CCC[C@H]1c1nc(-c2ccc(C(=O)Nc3ccccn3)cc2)c2c(N)nccn12 [Acalabrutinib],1.12,1,1.04,1
Cc1[nH]c2ccccc2c1CCNCc1ccc(/C=C/C(=O)NO)cc1 [Panobinostat],0.126 (active),0.339 (active),0.0716 (active),0.0801 (active)
CNC(=O)c1cc(Oc2ccc(NC(=O)Nc3ccc(Cl)c(C(F)(F)F)c3)cc2)ccn1 [Sorafenib],1.46,1.02,0.898,1.2
Cc1nc(Nc2ncc(C(=O)Nc3c(C)cccc3Cl)s2)cc(N2CCN(CCO)CC2)n1.O [Dasatinib monohydrate],1.22,0.506,1.65,1.54
Cc1cn(-c2cc(NC(=O)c3ccc(C)c(Nc4nccc(-c5cccnc5)n4)c3)cc(C(F)(F)F)c2)cn1 [Nilotinib],1.13,0.969,1.15,1.06
O=C(c1cc(Cc2n[nH]c(=O)c3ccccc23)ccc1F)N1CCN(C(=O)C2CC2)CC1 [Olaparib],0.809,0.988,1.09,0.92
O=C([O-])CCCc1ccccc1.[Na+] [Sodium Phenylbutyrate],1.12,1.1,,
CC[C@@H](CO)NCCN[C@@H](CC)CO.Cl.Cl [Ethambutol dihydrochloride],0.966,1.2,0.965,1.08
Cc1ccc(Nc2nccc(N(C)c3ccc4c(C)n(C)nc4c3)n2)cc1S(N)(=O)=O [Pazopanib],1.68,0.893,1.07,1.13
O=C(CCCCCCNC(=O)c1cnc(N(c2ccccc2)c2ccccc2)nc1)NO [Rocilinostat],0.614,0.847,0.681 (active),0.644 (active)
CC(=O)OCC(=O)[C@@]1(O)CC[C@H]2[C@@H]3CCC4=CC(=O)C=C[C@]4(C)[C@H]3[C@@H](O)C[C@@]21C [Prednisolone-21-acetate],1.49,0.931,1.14,1.04
Oc1ccc(/C=C/c2cc(O)cc(O)c2)cc1 [Resveratrol],1.06,1,0.914,1.16
CC1(COc2ccc3c(c2)ncn3-c2ccc3cccc(N4CCC(N)CC4)c3n2)COC1 [Crenolanib],1.81,0.873,1.26,1.35
O=C(CCBr)N1CCN(C(=O)CCBr)CC1 [Pipobroman],0.709,0.902,0.832,0.897
CN(C)C(=O)c1cc2cnc(Nc3ccc(N4CCNCC4)cn3)nc2n1C1CCCC1 [Ribociclib],0.584,0.989,1.25,1.21
CC1(C)NC(=O)N(c2ccc([N+](=O)[O-])c(C(F)(F)F)c2)C1=O [Nilutamide],1.09,1.19,1.03,0.997
